Source: PubChem BioAssay
A selection: hits, their analogues and other compounds. The true share with any hit is near 1.6%.
KCNQ2 block: KCNQ2 (rat) channel inhibition | CHO-K1 KCNQ2, FluxOR thallium flux, 20 min; active compounds read low | B-score at 10 µM | 310,000 tested, 1.1% active | AID 2156;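 active = fluorescence ratio B-score at most minus 3 library SDs, with starting brightness B-score within 2 library SDs, cut at about -5.5 in these data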
Target sequence (O88943 whole entry, looked up): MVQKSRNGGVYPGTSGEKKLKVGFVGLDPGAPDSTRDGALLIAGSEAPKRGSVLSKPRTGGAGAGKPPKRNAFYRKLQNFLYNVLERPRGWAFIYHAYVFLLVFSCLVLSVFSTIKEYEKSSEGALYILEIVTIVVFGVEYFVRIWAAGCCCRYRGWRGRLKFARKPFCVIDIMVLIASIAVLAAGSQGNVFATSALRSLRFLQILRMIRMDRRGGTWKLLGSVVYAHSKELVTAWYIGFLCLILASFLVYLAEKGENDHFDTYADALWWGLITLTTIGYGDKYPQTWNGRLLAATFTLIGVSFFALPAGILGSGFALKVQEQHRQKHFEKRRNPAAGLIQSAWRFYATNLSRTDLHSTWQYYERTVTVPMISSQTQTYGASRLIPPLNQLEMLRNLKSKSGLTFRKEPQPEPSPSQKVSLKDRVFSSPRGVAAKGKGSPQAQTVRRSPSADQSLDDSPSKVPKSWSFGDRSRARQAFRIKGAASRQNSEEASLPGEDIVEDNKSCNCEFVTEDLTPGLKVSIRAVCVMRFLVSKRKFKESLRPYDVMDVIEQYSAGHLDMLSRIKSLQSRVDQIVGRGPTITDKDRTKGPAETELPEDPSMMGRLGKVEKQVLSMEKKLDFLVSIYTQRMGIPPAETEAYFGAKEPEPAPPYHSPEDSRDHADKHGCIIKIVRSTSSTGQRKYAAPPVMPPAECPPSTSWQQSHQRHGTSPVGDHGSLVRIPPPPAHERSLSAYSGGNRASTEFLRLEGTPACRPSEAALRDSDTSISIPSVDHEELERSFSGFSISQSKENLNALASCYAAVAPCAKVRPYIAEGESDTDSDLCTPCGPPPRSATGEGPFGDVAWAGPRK
KCNQ2 enhance: enhances the rat KCNQ2 potassium channel. 310,000 tested, 0.54% active. AID 2239. CHO-K1 KCNQ2, FluxOR thallium flux fluorescence; active compounds read high. B-score at 10 µM. O88943;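 active = fluorescence ratio B-score at least 3 SD of library B-scores, with initial fluorescence B-score within 3 of them, cut at about 5.3 in these data; same plate scores as AID 2156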;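 note: B-score of peak minus minimum over baseline fluorescence ratio after K+ and Tl+ stimulus; positive B-score means potentiation of KCNQ2 with more thallium influx and brighter signal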
A number is an active result; 0 = inactive; - = not tested or not shown.

SMILES | KCNQ2 block | KCNQ2 enhance
S=C(NCc1ccccc1)NCc1cccc(Cl)c1 | 0 | -
COc1ccc(CN2CCNC(=O)C2CC(=O)NCC(C)(C)N2CCOCC2)cc1C (configuration not stated) | 0 | 0
CCn1c(=NC(=O)CSC(C)=O)sc2cc(F)ccc21 | 0 | 0
Cc1ccc2nc(-c3ccccc3)cc(C(=O)NCC(c3ccco3)N(C)C)c2c1 (configuration not stated) | -5.8 | 0
COc1cccc(CNC(=O)C2=C(C)C(=O)OC23CCC(C)CC3)c1 (configuration not stated) | -6.9 | 0
C/C(=N\NC(=O)c1nnn(-c2nonc2N)c1CN1CCC(C)CC1)c1cccc(Br)c1 | -5.7 | 0
COc1ccc(C2CC(=O)c3cnc(Nc4cc(C)cc(C)c4)nc3C2)cc1 (configuration not stated) | -5.9 | 0
CCCn1c(SCC#N)nc2c(c1=O)C1(CCCC1)Cc1ccccc1-2 | -6.4 | 0
Cc1ccc(C(=O)NCC(c2ccco2)N2CCOCC2)cc1 (configuration not stated) | 0 | 0
O=C(Nc1ccccc1-c1ccccc1)c1ccccc1Br | -6.3 | 0
COc1ccc(NC(=S)N(CCCN2CCOCC2)Cc2ccco2)cc1 | 0 | -
CC(=O)/C(CN1CCCCC1)=N\O | 0 | -
Nc1c(-c2ccccc2)c(CSc2nc3ccccc3[nH]2)nn1-c1cccc(Cl)c1 | -5.6 | 0
COCCn1cc(C(=O)N2CCC(C)CC2)c2c3ccccc3n(C)c2c1=O | -5.7 | 0
Cc1cccc(C(=O)Nc2nnc(C3=COCCO3)o2)c1 | 0 | 18
COc1ccccc1OCCNc1cc(N2CCCCC2)ccc1[N+](=O)[O-] | 0 | -
CC(C)c1nc(SCC(=O)N2CCCC2)c2c(=O)n(C)c(=O)n(C)c2n1 | 0 | 0
O=S(=O)(NCCc1ccccn1)c1ccc(OC(F)(F)F)cc1 | 0 | -
Cc1ccc(C)c(S(=O)(=O)NCC(c2ccco2)N2CCc3ccccc3C2)c1 (configuration not stated) | 0 | -
Cc1cccc(NC(=O)c2ccc(S(=O)(=O)N3CCOCC3)cc2)n1 | 0 | -
CCN(CC)c1ccc(/C=C2\CCC(/C=N/NC(=O)c3ccc(=O)n(C)c3)=C2N2CCOCC2)cc1 | 0 | -
CC(=O)c1cccc(OCc2cc(C(=O)NC3CCN(Cc4ccccc4)CC3)no2)c1 | 0 | 6.32
COC(=O)c1cc(NC(=O)Cc2cccs2)cc(C(=O)OC)c1 | 0 | -
O=C1CC(O)(C(F)F)Oc2ccc3ccccc3c21 (configuration not stated) | 0 | 0
COc1cc(/C=N/NC2=NC(C)(C)Cc3ccccc32)cc(OC)c1OC | -5.6 | 0
SMILES | KCNQ2 block | KCNQ2 enhance
CCCSCCCNC(=O)c1ccc(C)c(NC(=O)C2=C(C)OCCS2)c1 | 0 | 0
O=C(O)C1CCCN(S(=O)(=O)c2ccc(-c3ccc(=O)[nH]n3)s2)C1 (configuration not stated) | 0 | 0
CCOc1cc(C(C(=O)NCC2CCCO2)N(C(=O)Cn2nnc3ccccc32)c2ccccc2OC)ccc1O (configuration not stated) | 0 | 0
Cc1onc(-c2ccccc2)c1C(=O)N1CCN(c2ccccc2F)CC1 | 0 | -
O=C(c1cccnc1)N1CCCC(Nc2ccc(F)cc2)C1 (configuration not stated) | 0 | 0
Cc1ccc([N+](=O)[O-])cc1S(=O)(=O)Nc1ccc(OCC(=O)N2CCOCC2)cc1 | 0 | 0
COc1cccc(CN(C)C(=O)c2cc(-c3ccc(OC)c(OC)c3)nc3ccccc23)c1 | -6 | 0
CCN(CC(=O)NCc1cccs1)C(=O)/C=C/c1cccc(Cl)c1Cl | 0 | -
O=c1cc(-c2c(O)c3ccccc3n(Cc3ccccc3)c2=O)[nH][nH]1 | -6.8 | 0
CC(C)(C)OC(=O)NCCc1nnc(SCc2c(Cl)cccc2Cl)o1 | 0 | -
CCn1c(CC(=O)Nc2ccccc2F)nnc1SCC(=O)Nc1nncs1 | 0 | 0
CCCCC(=O)OCc1nc(N)nc(Nc2ccccc2C)n1 | 0 | 0
COc1cccc(-c2nc(N3CCCCC3C)c3ccccc3n2)c1O (configuration not stated) | -6.8 | 0
O=C(C1=C[C@@H](c2ccc(Br)cc2)C[C@@H](OCc2ccc(CO)cc2)O1)N1CCN(Cc2ccc3c(c2)OCO3)CC1 | -6.31 | 0
CCN(CC(=O)NCc1ccc(Cl)cc1)C(=O)CSc1ccc(F)cc1 | 0 | -
O=C1CSC(c2ccccn2)N1c1ccc(F)cc1F (configuration not stated) | 0 | -
CCOc1ccc(C(=O)N/N=C/c2ccc(-c3ccc(S(=O)(=O)Nc4ncccn4)cc3)o2)cc1 | 0 | 0
COc1ccc(OCC(=O)Nc2c(C(=O)N(CCN(C)C)Cc3ccco3)oc3ccccc23)cc1 | 0 | -
Cc1cc(Nc2nn(C)c(N)c2C#N)ccc1F | 0 | 0
CC1CCN(S(=O)(=O)c2ccc3c(c2)N(CC(=O)NCCCN2C(C)CCCC2C)C(=O)CO3)CC1 (configuration not stated) | 0 | -
Cn1nnnc1SCC(=O)N1CCCc2ccccc21 | 0 | 0
CCOC(=O)C1=C(c2ccccc2)NC(N)=NC1c1ccc(OCc2ccc(Cl)cc2)c(OC)c1 (configuration not stated) | -6.2 | 0
Cc1ccc(S(=O)(=O)N(C)c2ccc(C(=O)NCC(c3cccs3)N3CCOCC3)cc2)cc1 (configuration not stated) | 0 | -
O=C(C1=C[C@H](c2csc3ccccc23)C[C@H](OCc2ccc(CO)cc2)O1)N1CCCCCCC1 | -5.62 | 0
Cc1ccccc1NC(=O)c1c(C)nc(SCC(=O)OCc2ccccc2)c(C#N)c1-c1ccc(F)cc1 | -7.05 | 0
SMILES | KCNQ2 block | KCNQ2 enhance
CCOc1cc(C)cc2oc(=O)cc(-c3ccccc3)c12 | 0 | -
COc1cc(CNCc2ccccn2)ccc1OCc1ccc(Cl)cc1 | 0 | 0
Cc1c(O)ccc(NS(=O)(=O)c2ccccc2)c1C | 0 | -
Cc1ccc2c(c1)NC(c1cccs1)C1=C(CC(C)(C)CC1=O)N2 (configuration not stated) | 0 | -
Cc1ccc(C(C(=O)NC2CCCCC2)N(CC2CCCO2)C(=O)CNC(=O)c2cccs2)cc1 (configuration not stated) | 0 | -
O=C(CCC(=O)c1cccs1)NCc1cccc(C(F)(F)F)c1 | -6.4 | 0
CCOc1cc(N2CCOCC2)c(OCC)cc1NC(=O)CN1CCC(Cc2ccccc2)CC1 | 0 | 6.1
CCn1c(SCc2c(Cl)cccc2Cl)nc2nc3c(cc2c1=O)CCCC3 | -6.7 | 0
Cc1ccc(N(C)S(=O)(=O)c2cccc(C(=O)NCC(c3cccs3)N3CCOCC3)c2)cc1 (configuration not stated) | -6.8 | 0
COc1cc(/C=C/C(=O)O)cc(S(=O)(=O)Nc2ccc3c(c2)OCO3)c1OC | 0 | 0
CCOC(=O)N1C(=O)[C@](CC)(c2ccccc2)N1C(=O)OCC | 0 | 0
CC1=NN(C(=O)c2ccccc2Cl)C(O)(c2cccnc2)C1 (configuration not stated) | 0 | 0
COc1ccc(NC(=O)C(=O)NNC(=O)C(C)Oc2ccc(Cl)cc2Cl)cc1 (configuration not stated) | 0 | 20
CC(=O)C1=C(C)NC(SCC(=O)c2ccc(F)cc2)=C(C#N)C1c1ccco1 (configuration not stated) | 0 | 0
CN(Cc1ccccc1)c1ccc(N2C(=O)CCCC2=O)cc1[N+](=O)[O-] | 0 | 0
COC(=O)C[C@H]1c2cc(C(F)(F)F)ccc2S(=O)(=O)N1Cc1ccc(OC)cc1 | 0 | -
CC(C)(C)OC(=O)N1CCN(CCNC(=O)c2ccccc2)CC1 | 0 | -
O=C(O)CSCC(=O)NCc1cccc(C(F)(F)F)c1 | 0 | 0
CCOC(=O)[C@@H]1[C@H]2COc3ccccc3[C@@H]2N2C(=O)N(c3ccccc3)C(=O)[C@]12C | 0 | -
